Results reported in the supplement of paper PMC4894684.
Where a name gives a salt, the structure may show the parent alone. ± gives the standard deviation of the averaged measurements.

Tested on: Toxoplasma gondii RH (in HFF)
Test: parasite growth relative to the screen mean (all compounds = 100%); higher = less inhibition of parasite growth
Conditions: 5 µM; 72 h; oxygen 21 %
Method in brief: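 RH β-Gal–GFP Toxoplasma at MOI 1:5 was used to infect confluent human foreskin fibroblasts in 96-well plates within 2 h of pin-transferring compounds to 5 µM final. After 72 h at 21% O2, parasite number was determined by CPRG β-Gal assay against standard curves on the same plate. Growth is relative to the screen mean and averaged over two screens, with all compounds = 100%.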

Row | SMILES | parasite growth
1 | Nc1nc(NCC2CCC(CNS(=O)(=O)c3cccc4ccccc34)CC2)nc2ccccc12 (stereo not given) | < 0%
2 | CC1(C)C[C@@H]1C(=O)N/C(=C\CCCCSC[C@H](N)C(=O)O)C(=O)O [Cilastatin sodium] | 117 ± 14%
3 | CC#CCOC(=O)c1c(C)nc2sc3c(c2c1N)CCC(O)C3 (stereo not given) | 117.8 ± 0.28%
4 | CC(C)Oc1cccc(-n2c(CCc3c[nH]c4ccc(Br)cc34)nc3ccccc3c2=O)c1 | 55.84 ± 0.023%
5 | Cc1nn(-c2ccccc2)c(C)c1C=NN1CCN(Cc2ccccc2)CC1 | 141 ± 26%
6 | CC(C)SC(=N)N [S-Isopropylisothiourea hydrobromide] | 97.1 ± 3.1%
7 | CCCCN1CCCC1CNC(=O)c1cc(C#N)c2ccccc2c1OC (stereo not given) [Nafadotride] | 127 ± 15%
8 | O=C(O)Cn1c(C(=O)Nc2nc(-c3ccccc3Cl)cs2)cc2ccccc21 | 133 ± 2.8%
9 | COCCCC/C(=N\OCCN)c1ccc(C(F)(F)F)cc1 [Fluvoxamine maleate] | 49.7 ± 11%
10 | O=S(=O)(c1cccc2cnccc12)N1CCCNCC1 [Fasudil hydrochloride] | 90.6 ± 21%
11 | Nc1ccc(-c2cccc3c(=O)cc(N4CCOCC4)oc23)cc1 | 104 ± 7.9%
12 | C[S+]([O-])c1ccc(-c2nc(-c3ccc(F)cc3)c(-c3ccncc3)[nH]2)cc1 (stereo not given) | 8.46 ± 12%
13 | N=C(N)S/C=C\C(=O)O [ZAPA sulphate] | 106 ± 28%
14 | COc1ccc(CCN(C)CCCOc2ccc(S(=O)(=O)c3c(C(C)C)c4ccccc4n3C)cc2)cc1OC | < 0%
15 | O=C(C=Cc1ccccc1)NC(NC(=S)Nc1ccc(Cl)cc1)C(Cl)(Cl)Cl (stereo not given) | 34.8 ± 9.4%
16 | CO[C@@H]1[C@H](O)[C@@H](CO)O[C@H]1n1cnc2c(NC3CCCCC3)ncnc21 | 103 ± 24%
17 | CC(C)N1Cc2cc(S(C)(=O)=O)ccc2N(CCN2CC=C(c3c[nH]c4cc(F)ccc34)CC2)S1(=O)=O | 181 ± 36%
18 | CCN(Cc1ccncc1)C(=O)C(CO)c1ccccc1 (stereo not given) [Tropicamide] | 111 ± 11%
19 | Cc1c(NC(=O)N2CCOCC2)ccc2c1c1ccccc1n2C(C)C | 144 ± 4.9%
20 | CN(Cc1ccccc1)C(=O)[C@H](Cc1ccc2ccccc2c1)NC(=O)[C@@H]1CCCN1C(=O)Nc1ccccc1[N+](=O)[O-] | 110 ± 9.9%

Row | SMILES | parasite growth
21 | N=C(N)N/N=C/c1c(Cl)cccc1Cl [Guanabenz acetate] | 99.52 ± 0.3%
22 | COc1ccc([C@@H]2CNC(=O)C2)cc1OC1CCCC1 [(R)-(-)-Rolipram] | 106 ± 6%
23 | COc1cccc(-c2cc(=O)c3ccccc3o2)c1N | 93.9 ± 37%
24 | CCCNC(=O)N1N=C(c2ccc(N)cc2)c2cc3c(cc2C1C)OCO3 (stereo not given) | 99.9 ± 32%
25 | OC[C@H]1O[C@@H](n2cnc3c(NC4CCCC4)ncnc32)[C@H](O)[C@@H]1O [N6-Cyclopentyladenosine] | 77.4 ± 7.7%
26 | Cc1ccc(O)c(N=Nc2ccccc2)n1 | 92.5 ± 68%
27 | Clc1ccc2c(c1)N=C(N1CCNCC1)c1ccccc1N2 [N-Desmethylclozapine] | 59.7 ± 2.8%
28 | CC#CCOC(=O)C1=CCCN(C)C1 [Arecaidine but-2-ynyl ester tosylate] | 144 ± 12%
29 | CC(=O)O[C@@H]1C[C@H]2C(C)(C)C(=O)C=C[C@]2(C)[C@H]2CC[C@@]3(C)[C@H](c4ccoc4)OC(=O)[C@H]4O[C@]43[C@@]21C [Gedunin] | 62.3 ± 9.6%
30 | Cc1nc2c(c(=O)[nH]1)CSCC2 | 122 ± 32%
31 | CNC(=O)[C@@H](Cc1ccccc1)N(C)C(=O)[C@@H](Cc1ccc2ccccc2c1)N(C)C(=O)/C=C/CC(C)(C)N [Tabimorelin] | 135 ± 20%
32 | NS(=O)(=O)c1cccc2c1c([N+](=O)[O-])cc1nc(O)c(O)nc12 | 144 ± 9.6%
33 | CCn1c(=O)n(C2=C(CO)CN(CC3CCCCCCC3)CC2)c2ccccc21 | 174 ± 19%
34 | CN(C)CCCCSC(=N)N | 93.3 ± 15%
35 | O=C(O)C1=CCNCC1 [Isoguvacine hydrochloride] | 130 ± 9.5%
36 | O=c1cc(-c2cccc3c2Sc2ccccc2S3)oc(N2CCOCC2)c1 | 112 ± 15%
37 | CNC(=C[N+](=O)[O-])NCCSCc1ccc(CN(C)C)o1 [Ranitidine hydrochloride] | 94.7 ± 18%
38 | CC[C@H](C)C(=O)O[C@H]1C[C@H](O)C=C2C=C[C@H](C)[C@H](CC[C@@H](O)C[C@@H](O)CC(=O)O)[C@H]21 [Pravastatin sodium salt] | 127 ± 9.5%
39 | O=C(O)CCC/C=C\C[C@@H]1CO[C@H](C(F)(F)F)O[C@@H]1c1ccccc1O | 102 ± 25%
40 | O=C(Nc1cccc2cccnc12)c1ccc(N2C(=O)[C@@H]3[C@H](C2=O)[C@@H]2C=C[C@H]3C2)cc1 [endo-IWR 1] | 113 ± 21%
